T cruzi growth-1: T. cruzi intracellular proliferation inhibitors, primary screen, cell-based, beta-gal Tulahuen parasites, NIH3T3 host, luminescence; T. cruzi beta-gal in NIH3T3, GalScreen luminescence, 90 h; inhibition, % at 8.34 µM; hit rate 5.9% among 77,000; AID 624255, 2012;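 active = mean inhibition above about 93%, with at least 55% of replicates each passing it, limit read from the data, passing the limit was not always enough; inconclusive = only one of those two conditions holds; inactive = neither condition holds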
Pf Dd2 growth: P. falciparum Dd2 growth inhibitors, primary screen, SYBR Green fluorescence, single dose replicates. 72 h; active compounds read low. AID 1159554, 2015. hit rate 2.3% among 94,000. activity change, % at 10 µM; in the data active = activity change below about -80%; inconclusive = no clear call, values can overlap the other calls
C diff growth: C. difficile growth inhibitors, primary screen, HTS; AID 1259249, 2017; growth activity, negative = inhibition, % at 16 µg/mL (by protocol); hit rate 0.25% among 86,000; Clostridium difficile clinical isolate growth, OD600, 24 h; active compounds read low;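 active = mean growth activity at or below -80% and every replicate also at or below -80%; inconclusive = mean at or below -80% but some replicate above -80%; inactive = mean growth activity above -80%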;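 also: 0% = DMSO wells and -100% = levofloxacin 16 µg/mL wells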
T cruzi growth-2: T. cruzi intracellular proliferation inhibitors, confirmation, cell-based, NIH3T3 host, beta-gal parasite, luminescence, cherry-pick; hit rate 72% among 5,600; inhibition, % at 8.35 µM; T. cruzi beta-gal in NIH3T3, GalScreen luminescence, 90 h; shares compounds with T cruzi growth-1; AID 651739, 2012;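 active = mean replicate inhibition above about 95% and at least 55% of replicates individually reaching it, limit read from the data; inconclusive = only one of the two criteria is met; inactive = neither criterion is met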
T cruzi growth-3: inhibitors of intracellular T. cruzi replication, confirmation, NIH3T3 host cells, beta-gal parasites, cherry-pick, set 2; AID 651740, 2012; T. cruzi beta-gal in NIH3T3, GalScreen luminescence, 90 h; hit rate 21% among 5,600; shares compounds with T cruzi growth-1; inhibition, % at 2.09 µM;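 active = mean inhibition above about 95%, with at least 55% of replicates also reaching it, limit read from the data; inconclusive = meets just one of the two conditions; inactive = meets neither condition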;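 also: plate controls were neutral control median for no effect and positive control median for full effect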
3T3 cytotox: cytotoxicity in mouse NIH/3T3 fibroblasts, confirmation, cytotoxicity control for T. cruzi proliferation inhibitor project, cell-based, cherry-pick, single point | shares compounds with T cruzi growth-1 | NIH/3T3 viability, CellTiter-Glo ATP luminescence, 90 h | cytotoxicity (signal decrease), % at 8.35 µM | hit rate 14% among 5,600;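 active = mean signal decrease across replicates above about 35% based on untreated-well scatter, with enough replicates individually passing, limit read from the data; inconclusive = no rule stated though some were filed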;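 also: 0% = median of neutral control wells and 100% = median of positive control wells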
NIH3T3 tox 2: NIH/3T3 fibroblast cytotoxicity, confirmation, cytotoxicity control, cell-based, cherry-pick, single point, set 2. NIH/3T3 viability, CellTiter-Glo ATP luminescence, 90 h. hit rate 56% among 5,600. AID 651744, 2012. shares compounds with T cruzi growth-1. inhibition, % at 24.9 µM;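 active = mean loss of cell viability signal at or above a set limit, and enough replicates individually reaching it; inconclusive = meets only the mean limit or only the replicate share; inactive = meets neither condition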;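 also: 0% = median of neutral control wells and 100% = median of positive control wells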
Numbers without * were called inactive. Rows were chosen to be rich in hits. Some 6.7% of all compounds tested hit in one or more screens of this group.

Cc1ccccc1S(=O)(=O)N(C)C[C@@H]1OCc2ccccc2-c2ccccc2C(=O)N([C@@H](C)CO)C[C@@H]1C was read as T cruzi growth-1 94.1, Pf Dd2 growth -57.3 and C diff growth -11.1.
`CC(C)NC(=O)N(C)C[C@H]1Oc2cc(C#CC(C)(C)O)ccc2S(=O)(=O)N([C@H](C)CO)C[C@H]1C` gave T cruzi growth-1 -15.2, Pf Dd2 growth 33.0 and C diff growth 2.5.
Screening C[C@@H]1CN([C@@H](C)CO)S(=O)(=O)c2ccc(C#C[C@@H](C)O)cc2O[C@H]1CN(C)Cc1ccncc1 returned T cruzi growth-1 102.3*, Pf Dd2 growth -46.9, C diff growth 2.1, T cruzi growth-2 100.9*, T cruzi growth-3 66.4, 3T3 cytotox 29.0 and NIH3T3 tox 2 27.1*.
For O=C(C1CCCC1)N1CCCCN2[C@H](CO)[C@@H](c3ccc(C#CC4CC4)cc3)[C@H]2C1 the results were T cruzi growth-1 109.1*, Pf Dd2 growth -9.7, C diff growth 1.2, T cruzi growth-2 107.5*, T cruzi growth-3 58.1, 3T3 cytotox 12.6 and NIH3T3 tox 2 48.9*.
Screening COc1ccc(CN(C)C[C@H]2OCCCC[C@@H](C)Oc3ccc(NS(=O)(=O)c4ccc(Cl)cc4)cc3C(=O)N([C@H](C)CO)C[C@H]2C)cc1 returned T cruzi growth-1 119.0*, Pf Dd2 growth -70.8, C diff growth 1.5, T cruzi growth-2 115.5*, T cruzi growth-3 92.1, 3T3 cytotox 33.8 and NIH3T3 tox 2 105.6*.
`C/C=C/c1ccc2c(c1)O[C@@H](CN(C)Cc1cccnc1)[C@H](C)CN([C@@H](C)CO)S2(=O)=O` gave T cruzi growth-1 105.7*, Pf Dd2 growth -23.6, C diff growth -5.3, T cruzi growth-2 101.0*, T cruzi growth-3 82.2, 3T3 cytotox 38.2* and NIH3T3 tox 2 69.6*.
`C[C@H](CO)N1C[C@H](C)[C@H](CN(C)Cc2cccc(F)c2)Oc2cc(-c3ccc(F)cc3)ccc2S1(=O)=O` gave T cruzi growth-1 90.7, Pf Dd2 growth -0.5 and C diff growth 22.8.
For COCC(=O)N1CC[C@@H]2[C@H]1c1cc(-c3cccc(OC)c3)ccc1N(C)[C@@H]2CO the results were T cruzi growth-1 116.9*, Pf Dd2 growth 3.2, C diff growth 11.4, T cruzi growth-2 107.4*, T cruzi growth-3 83.9, 3T3 cytotox 2.2 and NIH3T3 tox 2 -5.3.
Screening COc1ccccc1-c1ccc2c(c1)[C@@H]1[C@@H](CCN1S(=O)(=O)c1ccccc1OC)[C@H](CO)N2 returned T cruzi growth-1 26.0, Pf Dd2 growth -57.7 and C diff growth 40.2.
For CC(=O)N[C@@H]1CC[C@H](CCNC(=O)C2CCC2)O[C@H]1CO the results were Pf Dd2 growth -13.7 and C diff growth -0.1.
Screening O=C(C[C@H]1C[C@H]2c3cc(NC(=O)NC4CCCC4)ccc3O[C@H]2[C@H](CO)O1)NCc1ccc(Oc2ccccc2)cc1 returned Pf Dd2 growth -20.7 and C diff growth 1.4.
`C[C@@H]1CN([C@@H](C)CO)C(=O)c2cc(NS(=O)(=O)c3ccc(F)cc3)ccc2O[C@@H](C)CCCCO[C@H]1CN(C)Cc1ccc2c(c1)OCO2` gave T cruzi growth-1 71.5 and Pf Dd2 growth -56.3.
`C[C@H](O)C#Cc1ccc2c(c1)O[C@@H](CN(C)Cc1ccncc1)[C@H](C)CN([C@@H](C)CO)S2(=O)=O` gave T cruzi growth-1 110.5*, Pf Dd2 growth -40.6, C diff growth 2.1, T cruzi growth-2 98.4*, T cruzi growth-3 72.6, 3T3 cytotox 32.1 and NIH3T3 tox 2 50.3*.
`C[C@@H]1CCCCO[C@H](CN(C)Cc2ccc(C(F)(F)F)cc2)[C@@H](C)CN([C@H](C)CO)C(=O)c2cc(NS(=O)(=O)c3ccc(Cl)cc3)ccc2O1` gave T cruzi growth-1 111.0*, Pf Dd2 growth -8.6, C diff growth 13.8, T cruzi growth-2 104.7*, T cruzi growth-3 14.8, 3T3 cytotox -3.9 and NIH3T3 tox 2 103.7*.
`CCC(=O)N[C@@H]1C=C[C@@H](CC(=O)NCc2ccccc2OC)O[C@H]1CO` gave T cruzi growth-1 -93.6, Pf Dd2 growth -5.9 and C diff growth -1.4.
`O=C(Nc1ccccc1)N1CCCCN2[C@H](CO)[C@@H](c3ccc(C#Cc4cccnc4)cc3)[C@@H]2C1` gave T cruzi growth-1 68.4, Pf Dd2 growth -23.6 and C diff growth 36.2.
COc1ccccc1-c1ccc([C@@H]2[C@H](C#N)N(C(=O)CN(C)C)[C@H]2CO)cc1 was read as T cruzi growth-1 52.9, Pf Dd2 growth -11.3 and C diff growth 13.3.
C[C@@H]1CCCCO[C@H](CN(C)C(=O)Nc2ccc(F)cc2)[C@@H](C)CN([C@@H](C)CO)C(=O)c2cc(NC(=O)Cc3ccccc3)ccc2O1 was read as T cruzi growth-1 94.2, Pf Dd2 growth -61.0 and C diff growth -0.3.
Screening C[C@@H]1CCCCO[C@@H](CN(C)Cc2ccc(C(F)(F)F)cc2)[C@H](C)CN([C@H](C)CO)C(=O)c2cc(NC(=O)C3CCCCC3)ccc2O1 returned T cruzi growth-1 117.8*, Pf Dd2 growth -50.1, C diff growth -1.0, T cruzi growth-2 89.4, T cruzi growth-3 103.6*, 3T3 cytotox 21.8 and NIH3T3 tox 2 17.0.
C[C@@H]1CN([C@@H](C)CO)C(=O)c2c(c3ccccc3n2C)-c2ccccc2CO[C@H]1CN(C)Cc1ccc(F)cc1 was read as Pf Dd2 growth -50.3 and C diff growth 51.4.
For COc1ccccc1-c1ccc([C@H]2[C@@H](CO)N3CCCCN(C(=O)CN4CCOCC4)C[C@H]23)cc1 the results were T cruzi growth-1 61.8, Pf Dd2 growth -32.7 and C diff growth -5.4.
`C[C@@H]1CN([C@@H](C)CO)C(=O)c2cc(NC(=O)Cc3ccccc3)ccc2O[C@@H](C)CCCCO[C@H]1CN(C)S(=O)(=O)c1ccc(Cl)cc1` gave T cruzi growth-1 40.3, Pf Dd2 growth -76.0 and C diff growth -0.4.
Screening COC(=O)C[C@@H]1C[C@@H]2c3cc(NC(=O)C4CCC4)ccc3O[C@@H]2[C@@H](CO)O1 returned T cruzi growth-1 11.6, Pf Dd2 growth 10.8 and C diff growth -8.4.
